A short description of assay [1]: qHTS assay for identifying genotoxic compounds that show differential cytotoxicity against isogenic chicken DT40 cell lines with known DNA damage response pathways - wild type cell line (AID 743012). Note: nearly all actives have a fitted effect of over 60% in size. Note: potency is the fitted concentration of half-maximal effect. The method, boiled down: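 Cytotoxicity in repair-proficient parental chicken DT40 cells serves as the comparator for Rad54/Ku70- and Rev3-deficient lines. Cells were exposed to compounds for 40 h at 37 C/5% CO2, and ATP-based luminescence (CellTiter-Glo) measured viability.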

Assay [2] in a line: qHTS assay for identifying genotoxic compounds that show differential cytotoxicity against isogenic chicken DT40 cell lines with known DNA damage response pathways - Rev3 mutant cell line (AID 743014). Note: nearly all actives have a fitted effect of over 55% in size. Note: potency is the fitted concentration of half-maximal effect.
The nature of assay [3]: qHTS assay for identifying genotoxic compounds that show differential cytotoxicity against isogenic chicken DT40 cell lines with known DNA damage response pathways - Rad54/Ku70 mutant cell line (AID 743015). Note: nearly all actives have a fitted effect of over 60% in size. Note: potency is the fitted concentration of half-maximal effect.
Assay [4] is described as follows: qHTS assay to identify small molecule antagonists of the androgen receptor (AR) signaling pathway - cell viability counter screen (AID 743033; note: nearly all actives have a fitted effect of over 45% in size; note: potency is the fitted concentration of half-maximal effect).
Assay [5] can be described thus: qHTS assay to identify small molecule antagonists of the androgen receptor (AR) signaling pathway using the MDA cell line - cell viability counter screen (AID 743041; note: nearly all actives have a fitted effect of over 45% in size). The method, boiled down: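 In this qHTS counter assay, fluorescence intensity after CellTiter-Fluor addition indicated viability of MDA-kb2 AR-luc cells given compounds and R1881 for 16 h at 37C.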

The nature of assay [6]: qHTS assay to identify small molecule antagonists of the thyroid receptor (TR) signaling pathway - cell viability counter screen (AID 743064). Note: nearly all actives have a fitted effect of over 50% in size. Note: potency is the fitted concentration of half-maximal effect. The method, boiled down:
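In rat pituitary GH3.TRE-Luc reporter cells co-exposed to compound and 1 nM T3 for 23.5 h, cytotoxicity was assessed with CellTiter-Fluor in the same wells, read by fluorescence.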

For assay [7], the system named is thyroid hormone receptor (rat, GH3 cells). Briefly: qHTS assay to identify small molecule agonists of the thyroid receptor (TR) signaling pathway (AID 743066; calls by dose curve).
Assay [8] can be described thus: qHTS assay to identify small molecule antagonists of the estrogen receptor alpha (ER-alpha) signaling pathway using the BG1 cell line - cell viability counter screen (AID 743081).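 Note: compound given together with 17beta-estradiol as the ER stimulus; nearly all actives have a fitted effect of over 45% in size.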 Note: potency is the fitted concentration of half-maximal effect.
A further assay deals with Aromatase (Homo sapiens) (UniProt P11511). Briefly: qHTS assay to identify aromatase inhibitors (AID 743083). Note: nearly all actives have a fitted effect of over 55% in size. Note: potency is the fitted concentration of half-maximal effect.
Assay [9] is described as follows: qHTS assay to identify aromatase inhibitors - cell viability counter screen (AID 743084).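 Note: cells stimulated with testosterone during compound exposure; nearly all actives have a fitted effect of over 55% in size.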 Note: potency is the fitted concentration of half-maximal effect.
Assay [10] in a line: qHTS assay to identify small molecule antagonists of the glucocorticoid receptor (GR) signaling pathway - cell viability counter screen (AID 720693). Note: nearly all actives have a fitted effect of over 55% in size. Note: potency is the fitted concentration of half-maximal effect.
Assay [11] deals with Androgen receptor (Homo sapiens) (UniProt P10275). Briefly: qHTS assay to identify small molecule agonists of the androgen receptor (AR) signaling pathway using the MDA cell line (AID 743040; note: nearly all actives have a fitted effect of over 20% in size). The procedure, abridged:
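Cell-based luciferase reporter: MDA-kb2, MMTV promoter (AR + GR response elements). 16 h compound exposure at 37C; ONE-Glo, 30 min RT, luminescence.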

Assay [12] shares this target. Briefly: qHTS assay to identify small molecule antagonists of the androgen receptor (AR) signaling pathway using the MDA cell line (AID 743042; note: nearly all actives have a fitted effect of over 55% in size; note: potency is the fitted concentration of half-maximal effect). The method, boiled down:
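MDA-kb2 cells (human breast carcinoma, stably carrying an MMTV-luciferase reporter responsive to AR and GR) were plated at 3,000 cells/well and preincubated 5 hr at 37C, then given compound plus R1881 agonist for 16 h. ONE-Glo luminescence was read.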

Assay [13] is described as follows: qHTS assay to identify small molecule antagonists of the thyroid receptor (TR) signaling pathway (AID 743065). Note: nearly all actives have a fitted effect of over 55% in size. Note: potency is the fitted concentration of half-maximal effect. The procedure, abridged: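 GH3.TRE-Luc rat pituitary cells carrying two TR response elements driving luciferase were plated for 4 h, given compound plus 1 nM T3 (final), and incubated 23.5 h at 37 C. ONE-Glo luminescence measured reporter inhibition; CellTiter-Fluor fluorescence tracked cytotoxicity.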

Assay [14] is described as follows: qHTS assay to identify small molecule antagonists of the estrogen receptor alpha (ER-alpha) signaling pathway - cell viability counter screen (AID 743074; calls by dose curve;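 note: HEK293 cells carrying ER-alpha-UAS-bla reporter stimulated with 17beta-estradiol; nearly all actives have a fitted effect of over 45% in size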).
Assay [15] deals with Estrogen receptor (Homo sapiens) (UniProt P03372). Briefly: qHTS assay to identify small molecule agonists of the estrogen receptor alpha (ER-alpha) signaling pathway using the BG1 cell line (AID 743079). Note: nearly all actives have a fitted effect of over 20% in size. Note: potency is the fitted concentration of half-maximal effect.
Assay [16] has the same target. Briefly: qHTS assay to identify small molecule antagonists of the estrogen receptor alpha (ER-alpha) signaling pathway (AID 743069; active = well fitted curve in the direction sought with a large enough effect in the signal ratio in the repeat runs, not every such curve was filed as active; inconclusive = weak or mixed curves, or effect the other way; inactive = no such curve, though single readings can be large or run the other way; the % refers to the signal ratio). The method, boiled down:
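A 17beta-estradiol challenge was applied right after compound transfer to ER-alpha-UAS-bla HEK293 cells previously kept in charcoal-stripped serum. Plates stood 18 hr at 37C and 5% CO2; fluorescence was read following 2 hr FRET substrate loading at room temperature.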

For assay [17] the target is unchanged. Briefly: qHTS assay to identify small molecule agonists of the estrogen receptor alpha (ER-alpha) signaling pathway (AID 743075; calls by dose curve;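 note: HEK293 GripTite cells with ER-alpha and UAS-driven beta-lactamase reporter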; note: potency is the fitted concentration of half-maximal effect).
Assay [18] concerns the target Androgen receptor (Homo sapiens) (UniProt P10275). Briefly: qHTS assay to identify small molecule agonists of the androgen receptor (AR) signaling pathway (AID 743036; active = well fitted activation curve with a large enough effect in the signal ratio in the repeat runs, with a control signal flat, not every such curve was filed as active; inconclusive = weak or mixed curves, or effect the other way; inactive = no such curve, though single readings can be large or run the other way; the % refers to the signal ratio). The procedure, abridged:
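Cell-based FRET reporter assay: HEK293 line with a UAS-beta-lactamase construct, compounds added in DMSO, 16 h exposure at 37C, then 2 h substrate step at room temperature and fluorescence intensity read.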

Assay [19] can be described thus: qHTS assay to identify small molecule antagonists of the estrogen receptor alpha (ER-alpha) signaling pathway using the BG1 cell line (AID 743080; calls by dose curve;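 note: BG1 cells stimulated with 17beta-estradiol alongside compound; series mostly up to about 70 µM; nearly all actives have a fitted effect of over 25% in size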). The procedure, abridged:
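Luminescence from a 4×ERE-luciferase reporter in BG1-Luc-4E2 cells served as read-out. Cells, pre-cultured 5 days in stripped-serum phenol-red-free medium, were exposed to compound with 17beta-estradiol co-stimulation for 21.5 h at 37 C.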

The source of these data is PubChem BioAssay (Tox21).

Several values for one entry are separate records, joined by “and”; a condition that tells them apart may be missing. Equal entries are not always repeated. Activity calls are given as the source filed them. Unless noted, calls come from the whole dose curve; as a rule, active = well fitted curve in the direction sought with a large enough effect in the repeat runs; inconclusive = weak or mixed curves; inactive = no such curve, though single readings can be large; an effect the other way counts as inactive or inconclusive.

Sequence of Aromatase (Homo sapiens) (P11511 whole entry, looked up): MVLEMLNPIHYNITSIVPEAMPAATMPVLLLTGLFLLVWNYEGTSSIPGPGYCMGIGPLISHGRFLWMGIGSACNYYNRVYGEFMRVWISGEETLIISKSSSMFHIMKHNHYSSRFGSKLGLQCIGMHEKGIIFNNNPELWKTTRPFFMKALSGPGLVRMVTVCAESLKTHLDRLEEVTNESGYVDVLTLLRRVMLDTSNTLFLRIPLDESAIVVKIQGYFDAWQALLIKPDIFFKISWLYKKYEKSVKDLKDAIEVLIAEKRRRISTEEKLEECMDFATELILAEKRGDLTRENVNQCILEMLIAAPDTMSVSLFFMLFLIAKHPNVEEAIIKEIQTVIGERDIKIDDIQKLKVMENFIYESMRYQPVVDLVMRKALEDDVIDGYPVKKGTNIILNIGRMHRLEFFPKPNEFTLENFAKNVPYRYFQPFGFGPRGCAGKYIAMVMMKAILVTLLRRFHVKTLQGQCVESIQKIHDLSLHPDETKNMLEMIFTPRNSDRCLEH
Sequence of Estrogen receptor (Homo sapiens) (P03372 whole entry, looked up): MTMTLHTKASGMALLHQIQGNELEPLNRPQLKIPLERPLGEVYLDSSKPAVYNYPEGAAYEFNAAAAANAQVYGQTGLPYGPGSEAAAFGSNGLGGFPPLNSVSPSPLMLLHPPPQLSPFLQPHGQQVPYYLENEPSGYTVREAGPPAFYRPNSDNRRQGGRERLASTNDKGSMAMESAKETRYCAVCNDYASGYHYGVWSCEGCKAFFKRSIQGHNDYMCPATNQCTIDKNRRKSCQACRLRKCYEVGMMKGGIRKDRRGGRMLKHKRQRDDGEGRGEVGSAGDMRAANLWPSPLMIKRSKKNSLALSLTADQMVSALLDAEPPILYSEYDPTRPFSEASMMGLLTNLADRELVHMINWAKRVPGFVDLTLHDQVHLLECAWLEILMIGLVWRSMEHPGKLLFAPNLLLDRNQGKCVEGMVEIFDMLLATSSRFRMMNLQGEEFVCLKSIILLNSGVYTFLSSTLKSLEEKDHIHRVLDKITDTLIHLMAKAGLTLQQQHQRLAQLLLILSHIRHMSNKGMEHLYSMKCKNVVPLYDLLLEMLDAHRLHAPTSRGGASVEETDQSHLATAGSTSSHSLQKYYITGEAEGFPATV
Sequence of Androgen receptor (Homo sapiens) (P10275 whole entry, looked up): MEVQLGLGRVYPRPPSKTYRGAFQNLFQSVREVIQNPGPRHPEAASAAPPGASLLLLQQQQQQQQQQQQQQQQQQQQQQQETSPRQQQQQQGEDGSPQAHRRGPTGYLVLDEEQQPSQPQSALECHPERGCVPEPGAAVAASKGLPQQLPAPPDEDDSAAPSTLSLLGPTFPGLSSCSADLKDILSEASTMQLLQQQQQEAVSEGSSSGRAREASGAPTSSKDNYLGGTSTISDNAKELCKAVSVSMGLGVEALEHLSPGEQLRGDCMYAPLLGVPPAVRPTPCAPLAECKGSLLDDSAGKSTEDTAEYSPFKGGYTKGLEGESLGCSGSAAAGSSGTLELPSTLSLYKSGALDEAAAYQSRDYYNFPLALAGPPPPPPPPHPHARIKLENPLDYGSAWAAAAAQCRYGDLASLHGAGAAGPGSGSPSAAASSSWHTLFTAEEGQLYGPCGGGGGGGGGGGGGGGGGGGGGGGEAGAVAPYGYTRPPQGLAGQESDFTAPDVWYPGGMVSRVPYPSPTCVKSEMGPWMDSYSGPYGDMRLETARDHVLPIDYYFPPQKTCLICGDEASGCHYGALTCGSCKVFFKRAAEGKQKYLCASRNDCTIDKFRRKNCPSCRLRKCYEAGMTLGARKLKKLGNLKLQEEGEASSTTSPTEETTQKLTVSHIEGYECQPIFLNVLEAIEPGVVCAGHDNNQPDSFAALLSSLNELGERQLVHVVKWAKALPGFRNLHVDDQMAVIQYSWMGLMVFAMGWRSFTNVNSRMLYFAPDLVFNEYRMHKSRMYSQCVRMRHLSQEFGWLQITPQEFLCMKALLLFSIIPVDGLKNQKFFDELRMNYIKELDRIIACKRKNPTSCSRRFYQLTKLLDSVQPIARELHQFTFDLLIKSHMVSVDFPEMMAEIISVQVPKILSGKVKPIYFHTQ

Consider `COc1ccc(N)cc1N`, for which the Potency in assay [1] is 11.7 µM (active); in assay [2], 3.98 µM (active) and 5.87 µM (active); in [3], 9.99 µM (active) and 7.38 µM (active); in [4], 16 µM (active) and 18.7 µM (active); in assay [6], 37 µM (active); with Aromatase (Homo sapiens) it was 12.6 µM (active) and 33 µM (active). For the same molecule, the Potency in assay [9] is 12.6 µM (active). Moreover, the Potency entry in assay [5] and in [8] was “inactive” each time. In addition, the molecule was classed as inactive in assay [7].
For the molecule `[CH3][Hg][Cl]`, the Potency is 19.5 µM (active) in assay [10]; 48.4 µM (active) in assay [3]; 0.861 µM (active) in assay [6]; 1.22 µM (active) in assay [13]; 34.3 µM (active) in assay [8]; 27.2 µM (active) with Aromatase (Homo sapiens). Besides, in [9], the Potency is 24.3 µM (active). Further, the Potency entry in assay [4], in assay [11], in assay [5], in assay [12], in assay [14] and in assay [15] was “inactive” throughout.
For `COP(=O)(OC)SCn1c(=O)oc2cc(Cl)cnc21`, the figures for the Potency (in assay [10]; in [12]; with Aromatase (Homo sapiens)) were 49 µM (active), 48.6 µM (active) and 19.3 µM (active), respectively. The Potency result in assay [4], in assay [11], in assay [5], in assay [16], in [14] and in assay [17] was “inactive” each time. For the same molecule, the Potency entry in assay [15] and in assay [8] was “inactive” each time. For the same molecule, in assay [7], the result was inactive.
As to `CCOc1cc(C(C)(C)C)ccc1C1COC(c2c(F)cccc2F)=N1` (stereo not drawn), the Potency is 26.3 µM (active) in assay [1]; 23.4 µM (active) in assay [2]; 11.7 µM (active) in assay [3]; 18.6 µM (active) in [6]; 41.6 µM (active) with Aromatase (Homo sapiens). The Potency entry in assay [4], in assay [18], in assay [11], in assay [5], in assay [14] and in assay [17] was “inactive” throughout. The Potency entry in assay [19] and in assay [8] was “inactive” throughout.
Consider `CN(C)C1CSSSC1`, for which the Potency entry in assay [10], in assay [4], in assay [5], in [6], in assay [13] and in assay [16] was “inactive” throughout. The Potency result (in assay [14]; in assay [17]; in [15]; in assay [19]; in assay [8]; with Aromatase (Homo sapiens)) was “inactive” in each case. Moreover, the Potency result in assay [9] is “inactive”. Besides, the Potency in assay [3] was 21.7 µM (active). In addition, the molecule was called inactive in assay [7].
`Nc1ccc(Sc2ccc(N)cc2)cc1`: the Potency result in assay [10], in assay [4], in [6], in assay [13], in assay [16] and in assay [19] was “inactive” throughout. Besides, the Potency in [3] was 62.9 µM (active); in [17] it was 0.219 µM [inconclusive] (active). Besides, the molecule was called inactive in [7].
Regarding `O=C(O)COc1nc(Cl)c(Cl)cc1Cl`, the Potency result in [10], in assay [5], in assay [13], in assay [16], in assay [17] and in assay [15] was “inactive” throughout. Also, the Potency entry (in assay [19]; in assay [8]; with Aromatase (Homo sapiens)) was “inactive” throughout. The Potency in [2] was 57.4 µM (active). The molecule was classed as inactive in [7].
Turning to `Cc1ccc(OP(=O)(Oc2ccccc2)Oc2ccccc2)cc1`, the Potency result in assay [10], in [4], in assay [11], in [12], in assay [6] and in [16] was “inactive” each time. Besides, the Potency result (in assay [17]; in assay [19]; in assay [8]; with Aromatase (Homo sapiens); in assay [9]) was “inactive” in each case. The call in assay [7] was inactive. Also, the Potency in assay [15] was 3.91 µM (active).
Regarding `CCOC(=O)OC1=C(c2cc(C)ccc2C)C(=O)NC12CCC(OC)CC2` (stereo not drawn), the Potency entry in assay [10], in assay [4], in assay [5], in assay [16], in [17] and in assay [19] was “inactive” each time. Moreover, the Potency result (in assay [8]; with Aromatase (Homo sapiens); in assay [9]) was “inactive” throughout. In addition, the Potency in assay [2] is 30.6 µM (active); in assay [13] it was 54.4 µM (active). For the same molecule, the result in assay [7] was inactive.
Take `CC(C)OS(C)(=O)=O`: the Potency result in assay [10], in assay [3], in assay [4], in assay [5], in assay [6] and in assay [13] was “inactive” each time. In addition, the Potency entry in [16], in [14], in [17], in [15], in assay [19] and in assay [8] was “inactive” throughout. In addition, the Potency entry (in the assay with Aromatase (Homo sapiens); in [9]) was “inactive” in each case. The outcome in assay [7] was inactive.
For the molecule `N#CC(Cl)Cl`, the Potency entry in assay [10], in assay [5], in assay [12], in assay [14] and in assay [8] was “inactive” throughout. The Potency in assay [2] and in assay [6] was 59.5 µM (active) each time.
Turning to `O=C(O)C1C2CCC(O2)C1C(=O)O` (stereo not drawn), the Potency entry in assay [1], in [2], in assay [3], in assay [4], in assay [5] and in assay [6] was “inactive” each time. The Potency entry in assay [14] and in [8] was “inactive” throughout. The outcome in assay [7] was inactive.
Consider `Nc1ccccc1C(=O)Oc1ccc2ccccc2c1`, for which the Potency entry in [10], in assay [4], in [18], in assay [5], in [12] and in assay [6] was “inactive” throughout. Moreover, the Potency entry (in assay [13]; in assay [14]; in assay [17]; in assay [8]; with Aromatase (Homo sapiens); in assay [9]) was “inactive” in each case. In addition, in assay [15], the Potency was 4.33 µM (active).
As for `O=[N+]([O-])c1c2ccccc2cc2ccccc12`, the Potency entry (in assay [10]; in assay [4]; in [5]; in the assay with Aromatase (Homo sapiens); in assay [9]) was “inactive” in each case. The outcome in [7] was inactive. Moreover, in assay [15], the Potency is 42.9 µM (active).
Take `CS(=O)(=O)c1ccc(C(=O)C2C(=O)CCCC2=O)c([N+](=O)[O-])c1`: the Potency in [2] is 44 µM (active); in assay [3], 45.6 µM (active); in assay [6], 55.4 µM (active). In addition, the Potency result in [4], in assay [5], in assay [16], in [17], in [15] and in assay [19] was “inactive” throughout. Also, the Potency entry (in assay [8]; with Aromatase (Homo sapiens)) was “inactive” in each case. In addition, the call in assay [7] was inactive.
Take `C[C@]12CC[C@H]3[C@@H](CCC4=CC(=O)CC[C@@]43C)[C@@H]1CC[C@@H]2O`: the results for the Potency in [1], in assay [2] and in [13] were 54.1 µM (active), 30.4 µM (active) and 30.4 µM (active), respectively. For the same molecule, the Potency entry in [4], in assay [5], in assay [6], in [14], in [19] and in assay [8] was “inactive” each time. Moreover, the Potency result (in the assay with Aromatase (Homo sapiens); in [9]) was “inactive” each time. Moreover, in assay [7], the outcome was inactive.
